This excerpt belongs to a sample that is enriched for hits.
Giardia FBPA inh – qHTS Assay for Inhibitors of Fructose-1,6-bisphosphate Aldolase from Giardia Lamblia; purified Giardia FBPA; A8B2U2; 0.71% of 290,000 active; AID 2451, 2010; Potency, µM (titrated, usually from 59.6 µM), inactives show at the highest dose activity, negative = inhibition, hits mostly inhibitors; note: potency is the fitted concentration of half-maximal effect; % is set by controls: 0 for no effect and ±100 for the full control effect; nearly all actives have a fitted effect of over 55% in size
Target sequence (A8B2U2 whole entry, looked up): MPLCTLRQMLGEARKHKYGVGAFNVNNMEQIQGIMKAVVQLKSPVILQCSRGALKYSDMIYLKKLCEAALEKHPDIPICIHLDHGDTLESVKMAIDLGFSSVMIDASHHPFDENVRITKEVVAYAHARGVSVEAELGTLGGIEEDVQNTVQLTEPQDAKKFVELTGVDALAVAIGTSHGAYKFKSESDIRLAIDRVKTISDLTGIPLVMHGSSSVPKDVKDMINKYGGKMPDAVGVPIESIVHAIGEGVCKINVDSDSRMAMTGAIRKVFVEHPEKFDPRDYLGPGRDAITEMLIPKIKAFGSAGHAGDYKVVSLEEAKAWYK
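40 nM FBPA preincubated 10 min at RT with compound (up to 57.5 uM final), then substrate plus GAPDH/TPI/NAD/arsenate coupling and diaphorase/resazurin added. Fluorescence read after 20 min at RT, 525/598 nm.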
Tb PYK inh – qHTS of Trypanosoma Brucei Inhibitors; Potency, µM (titrated, usually from 76.8 µM), without a hit: at the highest dose activity, negative = inhibition, actives largely listed as inhibitors; TbPYK enzyme, Kinase-Glo Plus ATP luminescence, 45 min; 0.12% of 410,000 active; note: potency is the fitted concentration of half-maximal effect; % is set by controls: 0 for no effect and ±100 for the full control effect; nearly all actives have a fitted effect of over 50% in size
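Enzyme and substrate buffer are dispensed first and compound is pin-transferred. ADP at 130 uM final then starts the reaction, which runs 45 min at room temperature. Detection reagent is added for 10 min before luminescence is imaged.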
Sm TGR block – qHTS Assay for the Inhibitors of Schistosoma Mansoni Peroxiredoxins. purified TGR, DTNB reduction, TNB absorbance 405 nm. Potency, µM (highest dose often 114 µM), for inactives: top-dose activity change, negative = inhibition, actives largely listed as inhibitors. 3% of 360,000 active. AID 485364, 2010; note: potency is the fitted concentration of half-maximal effect; % is set by controls: 0 for no effect and ±100 for the full control effect; nearly all actives have a fitted effect of over 60% in size
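First, TGR (20 nM dispensed) and NADPH were mixed with compound. Second, a 15 min room-temperature incubation followed. Third, further NADPH and then DTNB were added to start the reaction. Finally, TNB absorbance was monitored kinetically.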
Cycloheximide cs – Cycloheximide Counterscreen for Small Molecule Inhibitors of Shiga Toxin. 12% of 300,000 active. max response, %. cell reporter, cycloheximide protein synthesis inhibition counterscreen. AID 2314, 2010; in the data active = max response mostly above about 13%, no sharp cut-off; inactive = mostly below about 14%; note: read at 38.3 µM for the half of the compounds with a filed dose; 0% is about no effect
LmPK inhibitor – qHTS Assay for Inhibitors of Leishmania Mexicana Pyruvate Kinase (LmPK); purified LmPK, Kinase-Glo ATP luminescence, 1 h; Potency, µM (titrated, usually from 57.5 µM), without a hit: at the top dose activity change, negative = inhibition, hits mostly inhibitors; 0.37% of 290,000 active; note: potency is the fitted concentration of half-maximal effect; % is set by controls: 0 for no effect and ±100 for the full control effect
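Purified LmPK (0.1 nM) converted ADP (0.1 mM) to ATP with PEP (0.5 mM) in imidazole buffer pH 7.2 with KCl and MgCl2, 1 h at room temperature. ATP was read by Kinase-Glo luminescence; data normalized to uninhibited and no-enzyme controls.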
Shiga toxin inh – A qHTS for Small Molecule Inhibitors of Shiga Toxin | Vero cells, Shiga toxin protein synthesis inhibition reporter | inhibition, % at 38.7 µM | AID 2315, 2010 | 9.2% of 290,000 active; in the data active = inhibition mostly above about 28%, no sharp cut-off; inactive = mostly below about 43%; note: 0% is about no effect
An asterisk follows results filed as active; ? = inconclusive; nt = no result shown. Unless noted, calls come from the whole dose curve; as a rule, active = well fitted curve in the direction sought with a large enough effect; inconclusive = small, poorly fitted or top-dose-only effect, or another doubt; inactive = no such curve, though single readings can be large; an effect the other way counts as inactive or inconclusive.

SMILES	Giardia FBPA inh	Tb PYK inh	Sm TGR block	Cycloheximide cs	LmPK inhibitor	Shiga toxin inh
CCNC(=S)NNC(=O)c1cc(-c2cccc(OC)c2)nc2ccccc12	28%	-6%	21%	71*	-29%	43
CC(=O)Cn1nnc2sc(-c3ccccc3)cc2c1=O	-6%	-2%	3%	46*	12%	93*
COc1ccc(-c2nc(NC(=O)c3ccco3)sc2C)cc1	nt	-6%	nt	nt	nt	nt
CCC(=O)N1c2ccc(S(=O)(=O)CCC(=O)N3CCN(c4ccccc4F)CC3)cc2CC1C (configuration not stated)	-7%	5%	22µM*	-1	2%	-3
Cc1cccc(NC(=O)Nc2cccc(C#N)c2)n1	2%	3%	6%	36*	-2%	21
O=C(O)c1ccc(CN2C(=O)c3cccc4c([N+](=O)[O-])ccc(c34)C2=O)cc1	-14%	3%	18µM*	6	0%	-7
O=C(NCCOc1ccccc1)c1cc2ccccc2o1	11%	1%	19%	45*	-1%	117*
Nc1ccc(C(=O)N/N=C/c2sc(N3CCOCC3)nc2-c2ccccc2)cc1	-1%	2%	-11%	15	4%	21
COC(=O)CCC(=O)c1oc2ccccc2c1NC(=O)CCCN1C(=O)c2ccccc2C1=O	4%	2%	-6%	12	1%	22
CC(C)(C)C(=O)Nc1nnc(CSCc2ccccc2F)s1	5%	3%	2%	90*	2%	105*
COc1cccc(CCc2ccccc2OCC(CN(C)C)OC(=O)CCC(=O)O)c1 (configuration not stated)	nt	-4%	nt	nt	nt	nt
Nc1n[nH]c(N)c1N=Nc1ccc(F)cc1	-1%	-1%	4%	33*	0%	23
CC[C@H](C)[C@H](NC(=O)[C@H](Cc1ccccc1)NC(=O)[C@H](CC(C)C)NC(=O)[C@H](CCSC)NC(=O)[C@H](CCC(=O)O)NC(=O)[C@H](CCC(=O)O)NC(=O)[C@H](CC(=O)O)NC(=O)[C@H](CO)NC(=O)[C@@H]1CCCN1C(=O)[C@H](CCCCN)NC(=O)[C@@H](N)[C@@H](C)O)C(=O)N[C@@H](Cc1ccc(O)cc1)C(=O)NCC(=O)N[C@@H](Cc1cnc[nH]1)C(=O)N[C@@H](Cc1ccc(O)cc1)C(=O)N[C@@H](CCCCN)C(=O)N[C@@H](CCC(N)=O)C(=O)N[C@@H](C)C(=O)N[C@H](C(=O)N[C@H](C(=O)NCC(=O)N[C@@H](CC(=O)O)C(=O)N[C@H](C(=O)N[C@@H](CC(N)=O)C(=O)N[C@H](C(=O)N[C@@H](CCC(=O)O)C(=O)N[C@@H](CCCNC(=N)N)C(=O)N1CCC[C@H]1C(=O)NCC(=O)N[C@@H](CCSC)C(=O)N[C@@H](CC(C)C)C(=O)N[C@@H](CC(=O)O)C(=O)N[C@@H](Cc1ccccc1)C(=O)N[C@H](C(=O)O)[C@@H](C)O)[C@@H](C)O)[C@@H](C)CC)C(C)C)[C@@H](C)O	-6%	nt	nt	-9	nt	2
Cc1csc(NC(=O)CSc2nc(C)cs2)n1	1%	3%	0%	17*	0%	25
CN(C)c1ccc(N=Nc2ccc(S(N)(=O)=O)cc2)cc1	4%	-5%	-13%	52*	-6%	89*
Cc1ccc(C(=O)NCC(=O)OCC(=O)Nc2ccccc2[N+](=O)[O-])cc1	0%	-8%	-3%	6	1%	11
Cc1ccc(-c2nnc(SCc3nc(N)nc(Nc4ccccc4C)n3)n2N)cc1	3%	-7%	2%	-4	-2%	8
O=C(NC(=S)N1CCCc2ccccc21)c1ccccc1	-11%	-13%	?	25*	4%	69*
COc1ccc(/C=N/NC(=O)c2nnn(-c3nonc3N)c2-c2cccs2)cc1OC	nt	0%	4%	13	1%	15
Cc1ccccc1CNC(=O)Cc1csc2ccccc12	nt	0%	5%	nt	nt	nt
Cc1ccc(C)c(C(=O)CSc2nc(-c3ccccc3)nc3c2CCCC3)c1	nt	-2%	-6%	nt	nt	nt
CC(=O)Nc1c(C)nn(-c2ccccc2)c1N1CCC(C(=O)Nc2ccccc2F)CC1	nt	-3%	-7%	nt	nt	nt
O=C(CCC(=O)c1cccs1)OCC(=O)c1ccc(F)cc1	nt	2%	nt	nt	nt	nt
COc1ccccc1-n1cc2ccc([N+](=O)[O-])cc2n1	nt	-1%	nt	nt	nt	nt
COC(=O)C1=C(C)NC(=O)NC1c1ccc(-c2ccc(Cl)cc2)o1 (configuration not stated)	6%	2%	14µM*	1	5%	-6
COc1ccc(C(=O)c2sc(Nc3ccccc3F)nc2N)cc1	5%	-3%	-14%	41*	5%	86*
